# This is a sample that favours compounds with a hit; in the whole collection about 1.1% have one here.
# LDHA inh: qHTS assay for inhibitors of human lactate dehydrogenase; purified LDHA, NADH/diaphorase-resazurin fluorescence; hits give low values; L-lactate dehydrogenase A chain (Homo sapiens), P00338; 480,000 tested, 0.15% active; activity change, % (values are at about 110 or 230 µM); in the data active = activity change below about -30%; inconclusive = mostly about -25% to -30%;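 note: plate controls were DMSO wells for no effect and wells without enzyme for full effect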
#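 Resorufin fluorescence (ex540/em590), read at 0 and 20 min after diaphorase/resazurin addition, reports the NADH left after a 5 min room-temperature reaction of 2 nM human LDH5 with 0.06 mM NADH and 0.2 mM pyruvate.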
# GALK inhibitor: qHTS Assay for Inhibitors of Human Galactokinase (GALK); Potency, µM (top dose mostly 57.5 µM), inactives show at the top dose activity change, negative = inhibition, most hits filed as inhibitors; P51570; AID 1868, 2009; 270,000 tested, 0.007% active; Purified GALK, Kinase-Glo residual ATP luminescence; note: potency is the fitted concentration of half-maximal effect
#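 ATP-depletion format; final 35 uM ATP, 100 uM D-galactose, 5 nM enzyme; pH 8.0 HEPES/Mg2+ buffer; 60 min RT; luminescence read 10 min after detection reagent.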
# Integrin act MD: qHTS for Activators of Integrin-Mediated Alleviation for Muscular Dystrophy; alpha7betagal myoblasts, beta-gal FDG fluorescence, 48 h; Potency, µM (doses to about 38.3 µM), for inactives: at the highest dose activation, hits mostly activators; 350,000 tested, 0.064% active;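 note: potency is the fitted concentration of half-maximal effect; 100% = response of the positive control SU9516; nearly all actives have a fitted effect of over 60% in size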
#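 Alpha7betagal+/- myoblasts (passage 13) were plated 16-24 hr, then exposed to compounds (1:260 dilution of DMSO stock) for 48 hours at 37C. After MPER lysis, β-galactosidase reporter activity was read as FDG fluorescence (ex 480/em 540) after 30 minutes.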
# TrxR1 substrate: qHTS Assay for Substrates of Mammalian Selenoprotein Thioredoxin Reductase 1 (TrxR1): qHTS; Thioredoxin reductase 1, cytoplasmic (Rattus norvegicus), O89049; purified TrxR1 substrate turnover, NADPH consumption readout; Potency, µM (highest dose often 114 µM), without a hit: at the highest dose activity change, negative = substrate turnover; 390,000 tested, 0.01% active; note: potency is the fitted concentration of half-maximal effect; nearly all actives have a fitted effect of over 50% in size
#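 Rat TrxR1, dispensed at 90 nM, was prereduced with 400 uM NADPH (final) for 5 min at ~22 deg C, then incubated with compound 15 min before 400 uM selenite. A first-read NADPH fluorescence drop versus no-compound background flagged substrates.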
# rTrxR1 inhibitor: qHTS Assay for Inhibitors of Mammalian Selenoprotein Thioredoxin Reductase 1 (TrxR1): qHTS; Thioredoxin reductase 1, cytoplasmic (Rattus norvegicus), O89049; AID 588453, 2011; Potency, µM (doses to about 114 µM), for inactives: top-dose activity change, negative = inhibition, usual class: inhibitors; 390,000 tested, 1% active; recombinant rTrxR1, NADPH fluorescence consumption, selenite substrate; note: potency is the fitted concentration of half-maximal effect; nearly all actives have a fitted effect of over 65% in size
#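 Rat TrxR1 (90 nM in the dispensed reagent) was pre-reduced with 400 uM NADPH for 5 min at room temperature, then incubated with compound for 15 min. After 400 uM selenite was added, NADPH fluorescence (Ex 340/Em 450 nm) was followed for 8 min.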
# PI4K2A block: qHTS for small molecular inhibitors of PI4K2A. Phosphatidylinositol 4-kinase type 2-alpha (Homo sapiens), Q9BTU6. purified PI4K2A, ADP-Glo luminescence, 1 h; hits give low values. activity change, negative = inhibition, % at 76.9 µM. 420,000 tested, 0.13% active. AID 1346378, 2018; in the data active = activity change below about -50%; inconclusive = mostly about -30% to -49%;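 note: -100% = wells without enzyme as full effect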
# Target sequence (Q9BTU6 whole entry, looked up): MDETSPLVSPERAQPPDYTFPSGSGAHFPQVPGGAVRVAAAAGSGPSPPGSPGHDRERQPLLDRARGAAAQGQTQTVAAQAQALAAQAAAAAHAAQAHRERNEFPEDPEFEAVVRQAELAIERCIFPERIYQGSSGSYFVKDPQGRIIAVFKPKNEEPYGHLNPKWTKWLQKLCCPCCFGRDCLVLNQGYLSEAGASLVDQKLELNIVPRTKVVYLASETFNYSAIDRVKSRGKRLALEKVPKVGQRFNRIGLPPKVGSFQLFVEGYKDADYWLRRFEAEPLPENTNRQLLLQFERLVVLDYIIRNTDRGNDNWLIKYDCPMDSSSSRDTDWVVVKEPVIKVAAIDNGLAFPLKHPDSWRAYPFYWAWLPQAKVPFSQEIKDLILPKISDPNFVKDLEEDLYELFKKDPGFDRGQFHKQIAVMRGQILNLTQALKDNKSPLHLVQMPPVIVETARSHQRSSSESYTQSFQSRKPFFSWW
#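 Compounds are screened against recombinant PI4K2A using PI as substrate and ATP, the latter dispensed at 300 microM. Reactions run one hour at ambient temperature before ADP-Glo detection; full inhibition defined by wells lacking enzyme.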
# Starred values were filed as active, the others as inactive; ? = inconclusive; . = no result shown; ! = a repeat was not active; [ ] = remark or other dose. Unless noted, calls come from the whole dose curve; as a rule, active = well fitted curve in the direction sought with a large enough effect; inconclusive = small, poorly fitted or top-dose-only effect, or another doubt; inactive = no such curve, though single readings can be large; an effect the other way counts as inactive or inconclusive. Unless noted, % is set by controls: 0 for no effect and ±100 for the full control effect.
SMILES,LDHA inh,GALK inhibitor,Integrin act MD,TrxR1 substrate,rTrxR1 inhibitor,PI4K2A block
COc1ccc(-c2cc(C(F)(F)F)nc(S(=O)(=O)CCC(=O)Nc3ccccc3)n2)cc1,-5,.,.,.,.,.
Nc1nc(CN2CCCCCC2)nc(Nc2ccccc2)n1,-4,-2%,-12%,6%[57.1 µM],16µM*,-4
COc1ccc2nc(SCC(=O)NCc3ccccc3)[nH]c2c1,3,-1%,44%,-7%,-13%,1
O=C(Cc1ccc(Cl)c(Cl)c1)NCc1cccs1,2,.,.,.,.,.
COC(=O)c1ccc2c(c1)C(C)(C)C(/C=C/c1ccc(O)cc1)=[N+]2C,7,0%,-64%,64%,56µM*,-22
O=C(OCc1ccc(F)cc1F)c1cccc([N+](=O)[O-])c1,0,.,.,.,.,.
O=C(CCc1ccc(O)cc1)c1c(O)cc(O)cc1O,-1,-3%,-2%,5%[57.1 µM],10µM*,0
Fc1ccc([C@@H]2Nc3ccccc3[C@@H]3C=CC[C@@H]32)cc1,8,.,.,2%,28µM*,1
O=C(Nc1ccc(NC(=O)c2ccccc2F)cn1)c1ccco1,-1,8%,6%,-3%[57.1 µM],14µM*,-22
CC(=NNC(=S)N1CCC1)c1ccccn1,2,.,18%,-5%,7.1µM*,-60*
O=C(CSc1nc2ccc(Cl)cc2[nH]1)N1CCN(C(=O)c2ccco2)CC1,1,0%,6%,6%,16µM*,-8
Cc1nc2c(-c3ccc(F)cc3)c(C)nn2c(C)c1CCC(=O)NC(C)CCc1ccco1 (stereo unspecified),-5,-2%,-11%,-6%,79µM*,-2
CCOC(=O)C(=Cc1ccc(Br)cc1)C(=O)OCC,-3,1%,-63%,-1%,25µM*,23
CC(=NCc1cccnc1)C1=C(O)c2ccccc2C1=O,-4,0%,-29%,-10%,-9%,-54*
CN(C)S(=O)(=O)c1cccc(NC(=O)c2nn(Cc3ccccc3)c(=O)c3ccccc23)c1,4,.,.,.,.,.
O=S(=O)(NCc1ccc(N2CCCC2)nc1)c1ccccc1,3,.,.,.,.,.
N#Cc1c(-c2ccc(Cl)cc2)cc(-c2ccccc2)nc1SCC(=O)O,-9,-9%,12%,6%,1%,-3
Cc1ccc(-c2cnc(CCC(=O)Nc3ccc(F)cc3)o2)cc1C,-10,.,.,.,.,.
O=P(C1=C(N2CCOCC2)/C(=C\c2ccccc2)CC1)(N1CCOCC1)N1CCOCC1,-6,3%,-25%,9%,?,-1
Cc1cc(Cl)ccc1Nc1nc(N)c(C(=O)c2ccc(F)cc2)s1,-1,.,.,.,.,.
O=C1CC(N2CCN(S(=O)(=O)c3ccccc3F)CC2)C(=O)N1c1ccccc1F (stereo unspecified),-35*,.,?,-8%,-27%,9
COc1ccc2[nH]c(=O)c(CN(C3CCCCC3)C(c3nnnn3Cc3ccco3)C(C)C)cc2c1 (stereo unspecified),7,8%,-22%,12%,?,-10
Cc1ccc2ccc(C(Nc3ccccn3)c3ccccc3)c(O)c2n1 (stereo unspecified),1,2%,-22%,0%,?,0
CN1CCN(CC(=O)Nc2ccccc2Sc2ccccc2)CC1,-33*,-1%,-46%,7%[57.1 µM],24%[57.1 µM],1
COc1ccc(/C=N/NC(=O)c2nn(-c3ccccc3)c(=O)c3c(N)scc23)cc1,52,-3%,0%,-11%,-18%,-65*
SMILES,LDHA inh,GALK inhibitor,Integrin act MD,TrxR1 substrate,rTrxR1 inhibitor,PI4K2A block
Cc1cc(Br)ccc1-n1[nH]c(C)c(C=Nc2cccc3nsnc23)c1=O,28,3%,7%,-4%[57.1 µM],-82%,-54*
COC(=O)CCC(=O)OC1(C)C(=O)C2=CN(Cc3ccc4c(c3)OCO4)C(c3ccc(OC)cc3)=CC2=C(Br)C1=O (stereo unspecified),10,.,27%,-11%,-10%,-12
COc1ccc(CCNC2=C(Cl)C(=O)N(CCc3ccc(OC)c(OC)c3)C2=O)cc1OC,-2,-2%,3%,14%,22%,3
c1ccc(-c2cn3c(n2)-c2ccccc2C3)cc1,-1,7%,7%,70%,9%,-51*
Cc1ccc(N(C(=O)CNC(=O)c2ccco2)C(C(=O)NC2CCCCC2)c2cccnc2)cc1C (stereo unspecified),-9,-1%,-20%,0%[57.1 µM],8%[57.1 µM],-1
Cn1cnc([N+](=O)[O-])c1Sc1nc2ccccc2[nH]1,-10,-5%,-53%,6%[57.1 µM],3.5µM*,5
Cc1cc(NS(=O)(=O)c2ccc(NC(=S)NC(=O)c3ccncc3)cc2)no1,-17,0%,3%,-6%,-16%,4
CC(C)NC(=O)NC(=O)C(C)Sc1cccc2cccnc12 (stereo unspecified),6,.,.,.,.,.
COc1cccc(-c2nc(C#N)c(N3CCN(C(=O)c4ccco4)CC3)o2)c1,-11,4%,-14%,182%,140%,-7
O=C(CCc1nc(CSc2n[nH]c(-c3ccc(Cl)cc3)n2)no1)Nc1ccc2ccccc2c1,3,.,.,.,.,.
COc1cc2nc(-c3ccc(C)cc3)oc(=O)c2cc1OC,-30*,.,.,.,.,.
Cc1ccc(S(=O)(=O)N2CCCC2C(=O)n2nc(C)c(Sc3ccccc3)c2C)cc1 (stereo unspecified),-35*,.,.,.,.,.
CSc1ccccc1C(=O)Nc1nc2ccccc2[nH]1,0,12%,20%,6%[57.1 µM],7%[57.1 µM],-1
Cc1ccc(S(=O)(=O)N(CC(N)=O)Cc2c(F)cccc2Cl)cc1,0,.,.,.,.,.
COC(=O)c1ccc([C@H]2Nc3ccc(S(=O)(=O)Nc4ccc(F)cc4)cc3[C@H]3C=CC[C@H]32)cc1,5,.,.,-3%,71µM*,-2
Nc1cc2sc(-c3ccc(C(=O)O)cc3)nc2cc1Cl,7,6%,19%,286%,?,-76*
COC(=O)c1ccc(NC(=O)c2nc(S(=O)(=O)Cc3cccc(C)c3)ncc2Cl)cc1,0,2%,-74%,-2%,20µM*,-5
O=C(/C=C/c1ccco1)NC(=S)Nc1ccc(C(=O)O)cc1,3,2%,?,-13%,40µM*,-15
CCc1cc2ccc(C)cc2nc1SCC(=O)N1CCN(C(=O)c2ccco2)CC1,-6,0%,-3%,4%,4µM*,0
O=C(Cc1coc2cc3c(cc12)CCC3)NC1CCSc2c(F)cccc21 (stereo unspecified),7,.,.,.,.,.
O=C1CC(N2CCC(Cc3ccccc3)CC2)C(=O)N1CCc1ccccc1 (stereo unspecified),1,3%,-3%,1%,32µM*,2
